In PubChem BioAssay AID1159580 (chemical genetic matrix, 2015):
Screen size: about 5,500 compounds; about 2,000 (36%) were called active. Not shown: some 18% with an inconclusive outcome. Cut-off read from the data, not from the text of the source: active = normalized growth mostly below about 0.91 (no sharp cut-off); inconclusive = no clear call, values can overlap the other calls; inactive = mostly above about 0.92. The list shows a part of the results.

Assay: chemical genetic growth profiling, strain panel (AID 1159580);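 note: tested at 20 µM; growth read once vehicle control cultures reached saturation at 30 °C; 1 = growth at the plate median or of vehicle wells; lower values mean less growth of the strain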
Conditions: growth OD
[1] = S. cerevisiae deletion strains, locus YAL013W, strain DEP1, hits give low values
[2] = S. cerevisiae deletion strains, locus YBR229C, strain ROT2, hits give low values
[3] = S. cerevisiae deletion strains, locus YCL061C, strain MRC1, hits give low values
[4] = S. cerevisiae deletion strains, locus YDL101C, strain DUN1, hits give low values
[5] = S. cerevisiae deletion strains, locus YDR150W, strain NUM1, hits give low values
[6] = S. cerevisiae deletion strains, locus YEL061C, strain CIN8, hits give low values
[7] = S. cerevisiae deletion strains, locus YGR078C, strain PAC10, hits give low values
[8] = S. cerevisiae deletion strains, locus YGR229C, strain SMI1, hits give low values
[9] = S. cerevisiae deletion strains, locus YHR030C, strain SLT2, hits give low values
[10] = S. cerevisiae deletion strains, locus YHR087W, strain rtc3, hits give low values
[11] = S. cerevisiae deletion strains, locus YJL187C, strain SWE1, hits give low values
[12] = S. cerevisiae deletion strains, locus YJR043C, strain POL32, hits give low values
[13] = S. cerevisiae deletion strains, locus YJR075W, strain HOC1, hits give low values
[14] = S. cerevisiae deletion strains, locus YKL190W, strain CNB1, hits give low values
[15] = S. cerevisiae deletion strains, locus YLR039C, strain RIC1, hits give low values
[16] = S. cerevisiae deletion strains, locus YLR058C, strain SHM2 (second series), hits give low values
[17] = S. cerevisiae deletion strains, locus YLR085C, strain ARP6, hits give low values
[18] = S. cerevisiae deletion strains, locus YLR262C, strain YPT6, hits give low values
[19] = S. cerevisiae deletion strains, locus YML094W, strain GIM5, hits give low values
[20] = S. cerevisiae deletion strains, locus YMR219W, strain ESC1, hits give low values
[21] = S. cerevisiae deletion strains, locus YMR263W, strain SAP30, hits give low values
[22] = S. cerevisiae deletion strains, locus YNL128W, strain TEP1, hits give low values
[23] = S. cerevisiae deletion strains, locus YNL153C, strain GIM3, hits give low values
[24] = S. cerevisiae deletion strains, locus YNL298W, strain CLA4 (second series), hits give low values
[25] = S. cerevisiae deletion strains, locus YNL322C, strain KRE1, hits give low values
[26] = S. cerevisiae deletion strains, locus YNR030W, strain Alg12, hits give low values
[27] = S. cerevisiae deletion strains, locus YPL055C, strain LGE1, hits give low values
[28] = S. cerevisiae deletion strains, locus YPL241C, strain CIN2, hits give low values
[29] = S. cerevisiae deletion strains, locus YPR135W, strain CTF4, hits give low values
[30] = S. cerevisiae strains, strain wild type, hits give low values
[31] = S. cerevisiae deletion strains, locus YDL134C, strain PPH21, hits give low values
[32] = S. cerevisiae deletion strains, locus YMR307W, strain GAS1, hits give low values

Measured: normalized growth

C=C1SC(=Nc2cccc(OC)c2)N(C(=O)C(c2ccccc2)C2CCCC2)C1(C)C (stereo not given)
inactive: [1] 1.01 | [2] 0.971 | [3] 1.01 | [4] 1.06 | [5] 1.02 | [6] 0.963 | [7] 1.01 | [8] 0.983 | [9] 1.03 | [10] 0.957 | [11] 0.999 | [12] 1.01 | [13] 1.02 | [14] 0.977 | [15] 0.922 | [16] 0.979 | [17] 1.02 | [18] 0.919 | [19] 1 | [20] 1 | [21] 1.02 | [22] 0.97 | [23] 1.03 | [24] 1.01 | [25] 0.984 | [26] 1.02 | [27] 0.997 | [28] 1.07 | [29] 1.03 | [30] 0.95

CC(C)(C)c1ccc(-c2n[nH]c(=S)n2-c2cccc(C(F)(F)F)c2)cc1
inactive: [1] 0.993 | [2] 1.01 | [4] 0.995 | [5] 1.01 | [6] 0.972 | [7] 0.977 | [9] 0.966 | [10] 1 | [12] 1.01 | [14] 1.01 | [16] 1.03 | [17] 1.06 | [18] 0.884 | [19] 0.978 | [20] 1.01 | [21] 1 | [23] 1.03 | [24] 0.958 | [25] 1.01 | [26] 0.964 | [27] 0.949 | [28] 0.949 | [29] 0.829
active: [11] 1.22 [resistant] | [13] 1.24 [resistant] | [15] 0.744

COc1ccc(-c2n[nH]c(=S)n2-c2cccc(OC)c2)cc1
inactive: [1] 0.987 | [2] 0.994 | [3] 0.977 | [4] 0.969 | [31] 0.979 | [5] 0.977 | [6] 1.01 | [7] 0.956 | [9] 1.02 | [10] 1.02 | [11] 0.993 | [12] 0.979 | [13] 0.967 | [15] 0.944 | [16] 0.989 | [17] 0.954 | [18] 1 | [19] 1 | [20] 0.986 | [21] 1 | [22] 0.989 | [23] 0.983 | [24] 0.957 | [25] 0.978 | [26] 0.966 | [27] 0.994 | [28] 0.967 | [29] 0.904

N#C/C(NCc1cccs1)=C(\C#N)NCc1c(F)cccc1Cl
inactive: [1] 0.958 | [2] 0.977 | [3] 0.97 | [4] 0.979 | [5] 0.899 | [6] 0.998 | [7] 0.973 | [9] 0.919 | [10] 0.991 | [11] 1 | [12] 0.988 | [13] 0.97 | [15] 0.939 | [16] 0.972 | [17] 0.957 | [18] 0.969 | [19] 0.964 | [20] 0.986 | [21] 0.947 | [32] 0.919 | [23] 0.993 | [24] 0.959 | [25] 0.969 | [26] 0.964 | S. cerevisiae deletion strains, locus YOL006C, strain TOP1, hits give low values 1.01 | [28] 0.973 | [29] 0.962

O=C(NC1Cc2ccccc2C1)c1cncc(Br)c1
inactive: [1] 1 | [2] 0.992 | [3] 0.982 | [4] 1 | [31] 1.05 | [5] 0.937 | [6] 0.99 | [7] 0.994 | [8] 0.985 | [9] 0.848 | [10] 0.985 | [11] 1.01 | [12] 0.994 | [13] 0.982 | [14] 0.99 | [15] 1.03 | [16] 0.985 | [17] 0.952 | [18] 0.992 | [19] 0.98 | [20] 0.991 | [21] 0.984 | [32] 0.912 | [23] 0.994 | [24] 0.966 | [25] 0.995 | [26] 0.982 | [27] 0.982 | [28] 0.98 | [29] 0.836 | [30] 0.988

Cn1c(CSCC(=O)Nc2ccccc2)n[nH]c1=S
inactive: [1] 1.01 | [2] 1.01 | [3] 1.02 | [4] 1.02 | [5] 1.02 | [6] 1 | [7] 0.999 | [9] 1.09 | [10] 1.01 | [12] 1.02 | [13] 0.991 | [15] 1 | [16] 1 | [17] 0.966 | [18] 1.01 | [19] 0.994 | [20] 0.993 | [21] 1.02 | [22] 0.994 | [23] 1.02 | [24] 1.03 | [25] 0.99 | [26] 1 | [27] 1.03 | [28] 1 | [29] 1.07 | [30] 0.981

O=C(Nc1ccc(Cl)cc1)SCc1c(Cl)cccc1Cl
active: S. cerevisiae deletion strains, locus YFR019W, strain FAB1, hits give low values 0.747 | [9] 0.793 | S. cerevisiae deletion strains, locus YLR113W, strain HOG1, hits give low values 0.728 | S. cerevisiae deletion strains, locus YPL256C, strain CLN2, hits give low values 0.811
inactive: S. cerevisiae deletion strains, locus YAR019C, strain CDC15, hits give low values 0.985 | S. cerevisiae deletion strains, locus YBL105C, strain PKC1, hits give low values 0.976 | S. cerevisiae deletion strains, locus YBR135W, strain CKS1, hits give low values 0.984 | S. cerevisiae deletion strains, locus YBR136W, strain MEC1, hits give low values 0.967 | S. cerevisiae deletion strains, locus YBR160W, strain CDC28, hits give low values 0.988 | S. cerevisiae deletion strains, locus YDL017W, strain CDC7, hits give low values 0.976 | S. cerevisiae deletion strains, locus YDL028C, strain MPS1, hits give low values 0.987 | [4] 0.974 | S. cerevisiae deletion strains, locus YDL108W, strain KIN28, hits give low values 0.959 | S. cerevisiae deletion strains, locus YDL132W, strain cdc53, hits give low values 0.999 | S. cerevisiae deletion strains, locus YDL214C, strain PRR2, hits give low values 0.786 | S. cerevisiae deletion strains, locus YDR052C, strain DBF4, hits give low values 0.974 | S. cerevisiae deletion strains, locus YDR054C, strain cdc34, hits give low values 0.953 | S. cerevisiae deletion strains, locus YDR226W, strain ADK1, hits give low values 0.969 | S. cerevisiae deletion strains, locus YDR477W, strain SNF1, hits give low values 0.83 | S. cerevisiae deletion strains, locus YER123W, strain YCK3, hits give low values 0.659 | S. cerevisiae deletion strains, locus YER133W, strain GLC7, hits give low values 0.834 | S. cerevisiae deletion strains, locus YFL009W, strain cdc4, hits give low values 1 | S. cerevisiae deletion strains, locus YFL029C, strain CAK1, hits give low values 0.975 | S. cerevisiae deletion strains, locus YFR003C, strain YPI1, hits give low values 0.972 | S. cerevisiae deletion strains, locus YFR028C, strain CDC14, hits give low values 0.988 | S. cerevisiae deletion strains, locus YGR040W, strain KSS1, hits give low values 0.808 | S. cerevisiae deletion strains, locus YGR052W, strain FMP48, hits give low values 0.765 | S. cerevisiae deletion strains, locus YGR092W, strain DBF2, hits give low values 0.763 | S. cerevisiae deletion strains, locus YHR079C, strain IRE1, hits give low values 0.748 | S. cerevisiae deletion strains, locus YHR082C, strain KSP1, hits give low values 0.787 | S. cerevisiae deletion strains, locus YHR205W, strain SCH9, hits give low values 0.919 | S. cerevisiae deletion strains, locus YIL147C, strain SLN1, hits give low values 0.973 | S. cerevisiae deletion strains, locus YJL095W, strain BCK1, hits give low values 0.745 | S. cerevisiae deletion strains, locus YJL128C, strain PBS2, hits give low values 0.92 | S. cerevisiae deletion strains, locus YJL157C, strain FAR1, hits give low values 0.76 | S. cerevisiae deletion strains, locus YJR016C, strain ILV3, hits give low values 0.995 | S. cerevisiae deletion strains, locus YJR066W, strain TOR1 (second series), hits give low values 0.746 | S. cerevisiae deletion strains, locus YJR066W, strain TOR1, hits give low values 0.788 | S. cerevisiae deletion strains, locus YKL048C, strain ELM1, hits give low values 0.891 | S. cerevisiae deletion strains, locus YKL067W, strain YNK1, hits give low values 0.8 | S. cerevisiae deletion strains, locus YKL101W, strain HSL1, hits give low values 0.83 | S. cerevisiae deletion strains, locus YKL193C, strain SDS22, hits give low values 0.973 | S. cerevisiae deletion strains, locus YKL203C, strain TOR2, hits give low values 0.891 | S. cerevisiae deletion strains, locus YLR133W, strain CKI1, hits give low values 0.816 | S. cerevisiae deletion strains, locus YLR403W, strain SFP1, hits give low values 0.897 | S. cerevisiae deletion strains, locus YML070W, strain DAK1, hits give low values 0.783 | S. cerevisiae deletion strains, locus YMR001C, strain CDC5, hits give low values 0.971 | S. cerevisiae deletion strains, locus YMR205C, strain PFK2 (second series), hits give low values 0.836 | S. cerevisiae deletion strains, locus YMR277W, strain FCP1, hits give low values 0.975 | S. cerevisiae deletion strains, locus YNL006W, strain LST8, hits give low values 0.989 | S. cerevisiae deletion strains, locus YNL020C, strain ARK1, hits give low values 0.771 | S. cerevisiae deletion strains, locus YNL161W, strain CBK1, hits give low values 0.974 | S. cerevisiae deletion strains, locus YNL183C, strain NPR1, hits give low values 0.821 | S. cerevisiae deletion strains, locus YNL207W, strain RIO2, hits give low values 0.955 | S. cerevisiae deletion strains, locus YNL222W, strain SSU72, hits give low values 0.979 | S. cerevisiae deletion strains, locus YNL307C, strain MCK1 (second series), hits give low values 0.721 | S. cerevisiae deletion strains, locus YOL078W, strain AVO1, hits give low values 0.977 | S. cerevisiae deletion strains, locus YOL136C, strain PFK27, hits give low values 0.761 | S. cerevisiae deletion strains, locus YOR061W, strain CKA2, hits give low values 0.756 | S. cerevisiae deletion strains, locus YOR119C, strain RIO1, hits give low values 0.905 | S. cerevisiae deletion strains, locus YOR231W, strain MKK1, hits give low values 0.831 | S. cerevisiae deletion strains, locus YOR329C, strain SCD5, hits give low values 0.979 | S. cerevisiae deletion strains, locus YPL031C, strain PHO85, hits give low values 0.778 | S. cerevisiae deletion strains, locus YPL153C, strain RAD53, hits give low values 0.798 | S. cerevisiae deletion strains, locus YPL204W, strain HRR25, hits give low values 0.813 | S. cerevisiae deletion strains, locus YPL209C, strain IPL1, hits give low values 0.972 | S. cerevisiae deletion strains, locus YPR025C, strain CCL1, hits give low values 0.988 | S. cerevisiae deletion strains, locus YPR106W, strain ISR1, hits give low values 0.963 | S. cerevisiae deletion strains, locus YPR111W, strain DBF20, hits give low values 0.961 | S. cerevisiae deletion strains, strain NNK1, hits give low values 0.954 | S. cerevisiae deletion strains, strain TSCII, hits give low values 0.978
